# Reference: PubChem BioAssay (EPA / NIEHS)
# Results filed as inconclusive are left out. Activity calls are given as the source filed them. The calls were made as follows: active = hit-call score of the fitted dose curve at least 0.9, where 1 is the maximum; inconclusive = response in the unintended direction; inactive = score below 0.9.
# Tested on: not listed separately
# Assay: ATG_M_19_TRANS: Attagene TRANS-FACTORIAL HepG2 Assay for M19 Transcription Factor (Internal Marker) (AID 2282974)
# Conditions: HepG2 Attagene TRANS-FACTORIAL M19 internal marker reporter
# Summary of the method: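 HepG2 cells transiently transfected with multiple GAL4-UAS reporter transcription units were exposed to chemicals for 24 h. Reporter mRNA was read by RT-PCR, 6-FAM primer extension, HpaI digestion and capillary electrophoresis; gain of signal fitted relative to DMSO.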
row,SMILES,outcome
1,CC(C)(C)c1n[nH]c(=S)n(N)c1=O,inactive
2,CC(C)[C@H]1CC[C@@H](C)CC1=O,inactive
3,O=C(O)Cc1cccc2ccccc12,inactive
4,CCCC(=O)OCCC(C)CCC=C(C)C (stereo not given),inactive
5,CCC(O)CO (stereo not given),inactive
6,CC1(C)OC[C@@H]2O[C@@]3(C(=O)O)OC(C)(C)O[C@H]3[C@@H]2O1,inactive
7,CC(C)(CO)[N+](=O)[O-],inactive
8,CCCC/C=C\CCCCCCCCCC=O,inactive
9,CCC(=O)OCc1ccccc1,inactive
10,CO[Si](CCCn1c(=O)n(CCC[Si](OC)(OC)OC)c(=O)n(CCC[Si](OC)(OC)OC)c1=O)(OC)OC,inactive
11,Cc1ccccc1C=O,inactive
12,O=Nc1ccc(Nc2ccccc2)cc1,inactive
13,CC(=O)OCCOC(C)=O,inactive

# Tested on: not listed separately
# Assay: ATG_GAL4_TRANS: Attagene TRANS-FACTORIAL HepG2 Assay for GAL4 (Internal Marker) (AID 2282976)
# Conditions: HepG2 Attagene TRANS GAL4 internal marker reporter
# Summary of the method: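 First, HepG2 cells were transfected with reporter units under GAL4-UAS control. Next, they were treated with chemical for 24 h. Finally, RNA was reverse-transcribed, PCR-amplified, FAM-labelled and resolved by capillary electrophoresis, with induction scored against DMSO.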
row,SMILES,outcome
1,O=[N+]([O-])c1ccc(Nc2ccc(Nc3ccccc3)c(S(=O)(=O)O)c2)c([N+](=O)[O-])c1,inactive
2,COc1ccc(OC)c(OC)c1,inactive
3,CC(=O)OCc1ccc2c(c1)OCO2,inactive
4,CCCC(=O)OCCC(C)CCC=C(C)C (stereo not given),inactive
5,CCCCCCCCC=O,inactive
6,CCC(O)CO (stereo not given),inactive
7,O=C1NC(=O)c2ccccc21,inactive
8,CC1(C)[C@H](C(=O)OCc2cccc(Oc3ccccc3)c2)[C@@H]1C=C(Cl)Cl,inactive
9,CC1(C)OC[C@@H]2O[C@@]3(C(=O)O)OC(C)(C)O[C@H]3[C@@H]2O1,inactive
10,S=C(S)NCCNC(=S)S,inactive
11,OCC(CO)(CO)COCC(CO)(CO)CO,inactive
12,Cc1ccc(C(C)C)cc1O,inactive
13,CC(C)(CO)[N+](=O)[O-],inactive
14,CO[Si](CCCn1c(=O)n(CCC[Si](OC)(OC)OC)c(=O)n(CCC[Si](OC)(OC)OC)c1=O)(OC)OC,inactive
15,CC(=O)OCCOC(C)=O,inactive
16,C=CCOC(=O)CCC1CCCCC1,inactive
17,NC(=O)NC1NC(=O)NC1=O (stereo not given),inactive

# Target: Estrogen-related receptor gamma (Homo sapiens) (UniProt P62508)
# Sequence (P62508 whole entry, looked up): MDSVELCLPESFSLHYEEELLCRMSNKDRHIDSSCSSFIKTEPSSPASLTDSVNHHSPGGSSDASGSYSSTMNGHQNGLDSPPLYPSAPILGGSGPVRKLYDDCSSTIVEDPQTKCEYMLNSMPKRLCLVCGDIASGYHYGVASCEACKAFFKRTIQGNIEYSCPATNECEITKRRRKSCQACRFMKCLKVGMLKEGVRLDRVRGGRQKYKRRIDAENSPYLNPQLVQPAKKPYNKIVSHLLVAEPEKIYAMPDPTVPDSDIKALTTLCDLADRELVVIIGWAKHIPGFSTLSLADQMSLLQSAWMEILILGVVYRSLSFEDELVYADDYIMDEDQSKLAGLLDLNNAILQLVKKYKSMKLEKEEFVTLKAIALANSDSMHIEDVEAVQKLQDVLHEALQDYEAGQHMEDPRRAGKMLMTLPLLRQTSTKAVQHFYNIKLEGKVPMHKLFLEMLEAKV
# Assay: ATG_ERRg_TRANS: Attagene TRANS-FACTORIAL HepG2 Assay for human Estrogen-Related Receptor gamma (ERRg) (AID 2282977);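 also: hits increase reporter signal over DMSO so potencies reflect activators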
# Conditions: HepG2 Attagene TRANS reporter, ERRg transactivation
# Summary of the method: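 Transfect HepG2 with multiple GAL4-UAS reporter transcription units; dose chemicals 24 h; isolate RNA, reverse-transcribe with oligo(dT), PCR-amplify, label with 6-FAM, digest with HpaI; size fragments by capillary electrophoresis. DMSO serves as negative control.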
row,SMILES,outcome
1,CCCC(=O)OCCC(C)CCC=C(C)C (stereo not given),inactive
2,CCCCCCCCC=O,inactive
3,CCCC/C=C\CCCCCCCCCC=O,inactive
4,Nc1cccc(S(=O)(=O)c2cccc(N)c2)c1,inactive
5,O=Nc1ccc(Nc2ccccc2)cc1,inactive
